Source: paper PMC4336329 (PLoS ONE, 2015)
About 2,200 (0.71%) of roughly 310,000 compounds showed an effect of 50% or more. Effects have a minus sign here. The list comes from a sample in which strong results are over-represented; it also holds similar structures and randomly drawn compounds.

Biological target: human ether-à-go-go-related gene (hERG) potassium channel (human, UniProt Q12809)
Assay: primary screen, population patch clamp on CHO cells stably expressing hERG; higher = less effect of the substance

Chain of human ether-à-go-go-related gene (hERG) potassium channel (Q12809 whole entry, looked up): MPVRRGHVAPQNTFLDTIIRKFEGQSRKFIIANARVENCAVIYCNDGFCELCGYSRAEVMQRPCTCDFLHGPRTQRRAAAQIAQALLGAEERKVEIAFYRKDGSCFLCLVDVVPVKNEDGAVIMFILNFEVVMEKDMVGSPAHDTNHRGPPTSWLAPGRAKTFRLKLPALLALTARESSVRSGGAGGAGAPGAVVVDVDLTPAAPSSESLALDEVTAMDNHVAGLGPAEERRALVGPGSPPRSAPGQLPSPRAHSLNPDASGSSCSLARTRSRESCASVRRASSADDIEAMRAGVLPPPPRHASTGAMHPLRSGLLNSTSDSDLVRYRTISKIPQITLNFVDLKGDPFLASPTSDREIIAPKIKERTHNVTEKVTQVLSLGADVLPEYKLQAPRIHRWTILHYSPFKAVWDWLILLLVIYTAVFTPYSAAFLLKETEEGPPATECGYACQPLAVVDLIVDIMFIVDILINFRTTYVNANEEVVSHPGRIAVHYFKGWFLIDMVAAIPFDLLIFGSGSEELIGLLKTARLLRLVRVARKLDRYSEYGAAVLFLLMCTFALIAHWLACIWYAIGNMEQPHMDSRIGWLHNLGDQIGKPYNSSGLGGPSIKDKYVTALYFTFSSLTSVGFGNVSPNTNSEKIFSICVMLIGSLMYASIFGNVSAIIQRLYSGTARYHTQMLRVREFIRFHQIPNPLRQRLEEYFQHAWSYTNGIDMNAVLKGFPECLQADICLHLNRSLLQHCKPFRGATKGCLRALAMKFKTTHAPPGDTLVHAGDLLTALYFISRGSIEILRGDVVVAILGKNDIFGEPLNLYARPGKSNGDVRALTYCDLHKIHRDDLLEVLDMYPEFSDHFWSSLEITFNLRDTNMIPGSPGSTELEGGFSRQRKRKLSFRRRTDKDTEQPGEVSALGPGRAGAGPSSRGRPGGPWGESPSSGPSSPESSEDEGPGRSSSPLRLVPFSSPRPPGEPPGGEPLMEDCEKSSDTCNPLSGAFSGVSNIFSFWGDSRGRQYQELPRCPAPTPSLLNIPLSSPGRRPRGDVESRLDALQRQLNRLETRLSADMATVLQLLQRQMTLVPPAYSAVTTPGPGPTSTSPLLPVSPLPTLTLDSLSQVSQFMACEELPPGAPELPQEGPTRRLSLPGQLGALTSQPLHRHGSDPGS

Structure (SMILES) | hERG current change (%, negative = inhibition) at 1uM [%]
CCOC(=O)C1CCCN(C(=O)CC(c2ccccc2)c2ccccc2)C1 (stereo not shown) | -2.54
COc1ccc(CC2(CO)CCN(Cc3ccc(OC(F)(F)F)cc3)CC2)cc1 | -57.5
CCOc1cc(C#N)ccc1OCC(=O)N1CCN(C(=O)c2cccs2)CC1 | -16.1
CCn1cc(Cl)c(C(=O)Nc2nc3ccccc3n2CCN2CCCCC2)n1 | -51.8
COCCn1c(=N)c(C(=O)NCCc2ccc(OC)cc2)cc2c(=O)n3cccc(C)c3nc21 | -95.4
O=C(CCS(=O)(=O)c1ccc2c(c1)NC(=O)CS2)NCCc1ccc(Cl)cc1 | 10
Cl.O=C(O)CN1C2=NCCCN2c2ccccc21 | 15.8
CCCN1CCN(c2nc(-c3cccs3)nc3ccccc23)CC1 | -16.1
N#Cc1cccnc1N1CCN(C(=O)c2ccco2)CC1 | 12.7
C[C@H](OC(=O)n1ccnc1)[C@@H]1O[C@@]2(C)CCC[C@@H]1O2 | 15.1
CCC(c1nnnn1C1CCCCC1)N1CCN(C2CCCC2)CC1.Cl (stereo not shown) | 11.6
Cc1ccc(Cn2c(N3CCCCCC3)nc3c2c(=O)[nH]c(=O)n3C)cc1 | 2.45
Cc1cnc(C(=O)NNC(=O)c2ccc(Br)cc2)cn1 | 2.55
CCC(=O)c1ccc(N2CCN(C(=O)COc3ccccc3F)CC2)c(F)c1 | -19.1
O=C(Nc1nnc(-c2cccnc2)o1)c1cccc(Cl)c1 | 3.43
N#C/C(=C/c1ccc(N2CCCCCC2)o1)c1ccc(F)cc1 | 16.2
COc1ccc(OCC(O)Cn2c(=N)n(CCN3CCCCC3)c3ccccc32)cc1.Cl (stereo not shown) | -51.2
CCc1ccc(C(C(=O)NC2CCCC2)N(Cc2cccnc2)C(=O)c2csnn2)cc1 (stereo not shown) | 2.84
COc1ccccc1/C=C/CN1CCC(Oc2ccc(C(=O)N3CCCC3)cc2)CC1 | 10.1
COCCNC(=S)N/N=C/c1ccc([N+](=O)[O-])cc1 | 12
Cc1cc(N2CCCC2)ccc1C=C(C#N)C#N | 1.28
CC(C)Oc1ccc(N2CC(C(=O)Nc3ccc(N4CCOCC4)cc3)CC2=O)cc1 (stereo not shown) | 24.6
COc1ccc(-c2ccnc3nc(N4CCN(c5ccccc5)CC4)nn23)cc1 | 14.9
Cc1ccc(Cn2c(=N)c(C(=O)NCC3CCCO3)cc3c(=O)n4cccc(C)c4nc32)cc1 (stereo not shown) | -85.9

Structure (SMILES) | hERG current change (%, negative = inhibition) at 1uM [%]
Cc1ccc(S(=O)(=O)N(C)C)cc1NC(=O)COC(=O)C1CCCC1 | -0.454
CC1=CC2=NC(=O)CC(C)(C(=O)N(CC(=O)NC(C)(C)C)Cc3cccs3)N2C=C1 (stereo not shown) | -2.79
O=C(c1ccc(Cl)s1)N1CCCC(N2CCN(c3ccc(F)cc3)CC2)C1 (stereo not shown) | -63.2
O=c1nc2ccccc2c2n1CC(CN1CCN(c3ccccc3F)CC1)N2 (stereo not shown) | -20.7
CCOC(=O)c1nn(-c2ccccc2C)c2nc(CC(C)C)c(C#N)c(=O)n12 | 15.8
CC(=O)c1cccc(CN2CCC(CO)(CCOc3ccccc3)CC2)c1 | -3.07
O=C(NCc1ccco1)C1CCN(S(=O)(=O)c2ccc(-n3cnnn3)cc2)CC1 | -62.1
CCOc1ccc(C2c3c(oc4cc(C)c(C)cc4c3=O)C(=O)N2CCCN(C)C)cc1OC (stereo not shown) | 4.1
COc1ccc(C2CC(=O)C=C(NCc3ccc4c(c3)OCO4)C2)cc1 (stereo not shown) | -32.6
COc1cccc(N2CC(C(=O)OC(C)C(=O)c3ccccc3)CC2=O)c1 (stereo not shown) | 5.64
CC1(C)Oc2ccc3ccc(=O)oc3c2C(N2CCCCC2)C1O (stereo not shown) | 0.376
COc1ccccc1CN1CCC(n2nccc2NC(=O)CCc2ccccc2)CC1 | 7.89
COc1ccc(CCN(C(=O)c2ccc(F)cc2)C2=CC3CCC(C2)N3C)cc1OC.Cl (stereo not shown) | -22.6
O=C(N/N=C/c1cc([N+](=O)[O-])cc([N+](=O)[O-])c1O)C(O)(c1ccccc1)c1ccccc1 | 0.978
O=C(c1ccccc1)c1ccc2c(c1)OCCOCCOCCO2 | 8.88
O=C(c1ccc2c(c1)ncn2C1CCCCC1)N1CCC2(CC1)OCCO2 | 0.618
COc1ccc(CN2CCC(n3nccc3NC(=O)c3cccc(F)c3)CC2)cc1O | -81.5
CCOc1cc(C(=O)NC(C)c2ccncc2)cc(OCC)c1OCC (stereo not shown) | -1.97
CCCCN(CCCC)c1ccc(C(=O)c2ccccc2C(=O)O)c(O)c1 | -50.5
COc1ccc(NC(=S)N(CCCN2CCCCC2)Cc2cccs2)cc1 | -50.1
CCOc1cc(/C=N/NC(=O)CNc2ccc(C)cc2)ccc1OC(=O)c1ccccc1 | -0.419
O=C1N=c2ccccc2=C1c1sc(=S)n(CC2CCCO2)c1O (stereo not shown) | 10.8
O=C(Cc1ccccc1[N+](=O)[O-])NCCc1ccc(F)cc1 | 11.3
Cc1cccc(C(=O)NCCCn2ccnc2)c1C | 4.84

Structure (SMILES) | hERG current change (%, negative = inhibition) at 1uM [%]
O=S(=O)(Nc1cc(Sc2cccc3cccnc23)c(O)c2ccccc12)c1ccc(F)cc1 | 13.4
COc1ccccc1OCCNC(=O)/C=C/c1ccc([N+](=O)[O-])cc1 | -9.26
CCCCSc1nnc(-c2cc(Br)ccc2N)c(=O)[nH]1 | 0.939
O=c1[nH]c(=O)n(CCc2ccc(F)cc2)c(O)c1/C=N/N1CCCCC1 | 11.7
CCN(CC1CCCN(CCc2cccc(F)c2)C1)C(=O)c1ccc(CSC)o1 (stereo not shown) | -52
Cl.c1ccc2c(NCC3CCCO3)nc(N3CCCCC3)nc2c1 (stereo not shown) | -49.3
Fc1ccc(N2Cc3ccsc3C=N2)cc1 | 9.09
O=C(CN1CCN(C(=O)c2ccccc2)CC1)Nc1ccc(Cl)cc1F | -54.8
O=c1c2ccccc2nc(-c2ccccc2)n1-c1nccs1 | 11.6
O=C(CSCc1ccccc1)N/N=C/c1cc2c(cc1Br)OCO2 | 8.61
COc1ccc(NC(=S)N2CCN(C(=O)c3ccco3)CC2)c(OC)c1 | 8.24
N#Cc1ccccc1OCC(=O)N1N=C(c2cccs2)CC1c1ccco1 (stereo not shown) | -1.57
COc1ccc(NC(=O)N2CCN(c3ccc([N+](=O)[O-])cc3)CC2)cc1OC | -63.2
O=C1C2CCCCN2C(=O)N1CCCCN1CCN(c2ccc(F)cc2)CC1 (stereo not shown) | -7.05
COCCn1c(=N)c(C(=O)NCCc2ccccc2)cc2c(=O)n3cccc(C)c3nc21 | -86.1
CN1C(=O)C2(C(C#N)=C(N)Oc3c2oc(CO)cc3=O)c2ccccc21 (stereo not shown) | 12
COc1ccc(-c2nc(C#N)c(NCCc3ccccc3)o2)cc1OC | 10.5
Cc1c(CCOC(=O)CC23CC4CC(CC(C4)C2)C3)sc[n+]1CC(=O)c1ccccc1.[Br-] | -6.04
CC(NC(=S)NCCCN1CCOCC1)C12CC3CC(CC(C3)C1)C2 (stereo not shown) | 12.9
COc1ccccc1C(=O)NCC(=O)NC(C)c1ccc(-n2ccnc2)cc1 (stereo not shown) | -2.86
Fc1ccc(CN2CCCCCCC2)c(F)c1 | 14.2
COc1ccc(OC)c(CN2CCC(CNC(=O)Nc3cccc(Cl)c3)CC2)c1 | -26.3
O=C1CC(N2CCN(C3CCc4ccccc4C3)CC2)C(=O)N1c1ccccc1 (stereo not shown) | -42.7
Nc1ncnc(Nc2c(F)cccc2F)n1 | 7.67

Structure (SMILES) | hERG current change (%, negative = inhibition) at 1uM [%]
CCOC(=O)C1(Cc2ccc(Cl)cc2)CCN(C(C)Cc2ccc(O)c(OC)c2)CC1 (stereo not shown) | -7.39
Cc1nn2c(-c3ccc(Cl)cc3Cl)nnc2s1 | -0.908
COc1ccccc1C(=O)NNC(=O)c1ccccc1 | 9.59
COc1cc(NC(c2ccccc2)c2ccccc2)cc(OC)c1OC | 5.7
COc1cc(C)ccc1OCCCOc1ccccc1Br | 12.3
CC(C)CCCN1C(N(C)C)=NC[C@@H]1Cc1ccccc1 | -2.29
COc1ccc2c(c1)c1c(n2C(C)=O)C(OC(C)=O)=NCC1 | 2.42
CC(C)(CN=C1NS(=O)(=O)c2ccccc21)CNC(=O)CN1C(=O)c2ccccc2C1=O | -1.01
CCn1c(SCc2nc(CC(=O)Nc3ccccc3OC)no2)nnc1-c1cccs1 | -19.1
Cc1ccc(Oc2cc(C#N)c(C#N)cc2-n2nnc3ccccc32)cc1C | 7.63
Cc1ccc(N(CC(O)CN2CCCC2)S(=O)(=O)c2ccccc2)cc1 (stereo not shown) | -47.4
CCOc1ccc(C(C)NC(=O)Cc2ccccc2)cc1OCC (stereo not shown) | 10.8
O=C(NC1CCCN(Cc2ccc(Cl)cc2)C1)c1c(F)cccc1F (stereo not shown) | 17.1
Cc1cccn2c(=O)c3cc(C#N)c(=NC(=O)c4cccnc4)n(CC4CCCO4)c3nc12 (stereo not shown) | -10.2
COc1ccccc1Nc1nc(N)nc(CN2CCCCCC2)n1 | -32.2
CN(C)c1cccc(C(=O)Nc2nc3ccccc3[nH]2)c1 | 14.7
CCn1c(/C=C/Nc2ccccc2)[n+](CC)c2ccc(Cl)cc21.[I-] | -82.8
COc1ccc(CCNC(=O)c2cc3c(=O)n4ccccc4nc3n(CCN3CCOCC3)c2=N)cc1 | -82
COc1ccc(N(C(=O)Cn2nnc3ccccc32)C(C(=O)NC(C)(C)C)c2ccc(OC)c(O)c2)cc1 (stereo not shown) | 14.6
COc1ccc(NC(=O)CSc2nc3ccccc3c(=O)n2CCCN2CCC(C)CC2)c(OC)c1 | -72.1
O=C(CCn1nnc2ccccc2c1=O)N[C@@H](Cc1c[nH]c2ccccc12)C(=O)O | 11.6
Cc1cn(COC/C=C/c2ccccc2)c(=O)[nH]c1=O | 7.16
